Sensor-assay potency score (higher = more potent) data for 39 sequences are collected here from the OligoGym collection.
Further: reference of the scale not given here.

For one test, the target named is RAET1E. The test can be described thus: pooled miR-30 sensor sort-seq; sequence = guide strand. As to conditions: shRNA.
TCATGATTAATTACTGTCCAGG: the sensor-assay potency score (higher = more potent) was -0.855. With TTCACGTTGACAAAACATCTCG, the sensor-assay potency score (higher = more potent) was -0.11. Same read-out and setting: then TTTGATGTCACAAAGGAGCATC, with -0.244; and TTCCATGTCTCCTTGATCTTAC, with -0.262; and TTGACCATGTTGTTGTCACTGT, with 0.253.

As for TTCATGATTAATTACTGTCCAG, the sensor-assay potency score (higher = more potent) is -0.655. Still for that read-out and setting: under TTACTGGTGACACTGTCGGTTC stands -0.629; under TTTACTGGTGACACTGTCGGTT, 0.119. On the same count and under the same terms, then TATCTGAAGCATTTACTGGTGA, with 0.282; and TTGACAAAACATCTCGACTTGC, with -0.439.

For TTGTTGTCACTGTTGTACTGAA, the sensor-assay potency score (higher = more potent) was -0.561.

With TTTATAGTGAAGTTGAAGCAAA, the sensor-assay potency score (higher = more potent) is -1.04.

The next test deals with RAI2. The test is described as above. Conditions: shRNA.
Consider TTGAGCTCTGGTGCGGAGCTTC, for which the sensor-assay potency score (higher = more potent) is -0.528.

For the sequence TTGAAGGAGAAGTTTTTGGTGG, the sensor-assay potency score (higher = more potent) is -0.107. The same measure, in the same setting: then TCAGCCTTGACTTCGCCGCTGG, with -0.358; and TTTTCAGCCTTGACTTCGCCGC, with -0.377; and TTCAGAACTCTGAGGCACCGGG, with -0.474. Still for that read-out and setting: under TCGGATTGAGCTCTGGTGCGGA stands -0.201; under TTTATAAAACCAATGCACCTTT, -0.626; under TCGACAGAGACAATGACCTTGG, -0.196. Still for that read-out and setting: under TTGTTGTGGATGGTACTGGAGG stands -0.912; under TTTAACTTTATGCTCCGGTTTT, -1.48. As to TTCTTTAACTTTATGCTCCGGT, the sensor-assay potency score (higher = more potent) amounted to 0.268.

As to TTTCTTTAACTTTATGCTCCGG, the sensor-assay potency score (higher = more potent) was -0.775.

A further test deals with RANBP9. Described as above. As to conditions: shRNA.
With TTGCTTGCAGCTCTCGTCCAAA, the sensor-assay potency score (higher = more potent) was -0.93. On the same count and under the same terms, then TACTACAACTTTCAAAACCTGA, with -0.44; and TAATTCTTCTAGAACGGTCTGG, with 0.443; and TAGTAGACTGAATGCATCCTTC, with -0.448. For the sequence TTTCTTTCAAGTAAACTTGGGT, the sensor-assay potency score (higher = more potent) was -0.134. In the case of TTCGGTGTCACAATCTTCCATT, the sensor-assay potency score (higher = more potent) is -0.713. On the same count and under the same terms, under TTGGACTACTAAAAGGTCGAGG stands -0.167. The same measure, in the same setting: then TAACAGGATAACTGTCTTGAGA, with -1.15; and TAACTGTCTTGAGACTTTGGAC, with -0.743; and TAGCTGAACTTGTCCTTCGGGC, with -0.541. Still for that read-out and setting: then TTTTGTATCATGGTCTGCCATT, with -1.46.

The target of the next test is RANGAP1. The test is described as above. As to conditions: shRNA.
For the sequence TCACATCTTTAGCATCTTCTGC, the sensor-assay potency score (higher = more potent) is -0.932. On the same count and under the same terms, then TTGAGTTTGAGGCTCTTGCCTT, with -0.514; and TTGGAGTTGAAGGACGAGGAGT, with -0.814. The same measure, in the same setting: then AATCTCTTTAATCACATCTTTA, with -1.26.
